Data reported in PubChem BioAssay AID1159580 (chemical genetic matrix, 2015).
Among all 5,500 compounds or so, about 2,000 (36%) were called active. Roughly 18% stayed inconclusive and do not appear here. No stated cut-off is given here; in the data, active means normalized growth mostly below about 0.91 (no sharp cut-off); inconclusive means no clear call, values can overlap the other calls; inactive means mostly above about 0.92. The list shows a part of the results.

Experiment: chemical genetic growth profiling, strain panel (AID 1159580);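 further: tested at 20 µM; growth read once vehicle control cultures reached saturation at 30 °C; 1 = growth at the plate median or of vehicle wells; lower values mean less growth of the strain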
Settings: S. cerevisiae deletion strains, growth OD

Measured: normalized growth

C=CCc1ccc(OC)cc1
inactive: locus YAL021C, strain ccr4, active compounds read low 0.982 | locus YAL026C, strain drs2, active compounds read low 1.03 | locus YAL030W, strain snc1, active compounds read low 1 | locus YBL061C, strain skt5, active compounds read low 1.01 | locus YBR009C, strain hhf1, active compounds read low 1.01 | locus YBR023C, strain chs3, active compounds read low 1.01 | locus YBR171W, strain sec66, active compounds read low 1.01 | locus YBR231C, strain swc5, active compounds read low 1.02 | locus YBR279W, strain paf1, active compounds read low 0.995 | locus YCL011C, strain gbp2, active compounds read low 0.988 | locus YCL016C, strain dcc1, active compounds read low 1 | locus YCL069W, strain vba3, active compounds read low 0.999 | locus YCR088W, strain abp1, active compounds read low 1.01 | locus YDL005C, strain med2, active compounds read low 1.02 | locus YDL040C, strain nat1, active compounds read low 0.999 | locus YDR001C, strain nth1, active compounds read low 1 | locus YDR069C, strain doa4, active compounds read low 1.01 | locus YDR137W, strain rgp1, active compounds read low 0.994 | locus YDR159W, strain sac3, active compounds read low 1.06 | locus YDR195W, strain ref2 1 | locus YDR297W, strain sur2, active compounds read low 1.04 | locus YDR334W, strain swr1, active compounds read low 1.01 | locus YDR335W, strain msn5, active compounds read low 0.996 | locus YDR392W, strain spt3, active compounds read low 0.919 | locus YEL003W, strain gim4, active compounds read low 1.01 | locus YEL037C, strain rad23, active compounds read low 1.01 | locus YEL061C, strain CIN8 (second series), active compounds read low 0.995 | locus YER015W, strain faa2, active compounds read low 1.01 | locus YER016W, strain bim1, active compounds read low 1.01 | locus YER111C, strain swi4, active compounds read low 1 | locus YER155C, strain BEM2 (second series), active compounds read low 1.04 | locus YFR010W, strain ubp6, active compounds read low 1.03 | locus YGL167C, strain pmr1, active compounds read low 1.01 | locus YGL173C, strain kem1, active compounds read low 1.03 | locus YGL227W, strain vid30, active compounds read low 1.01 | locus YGL240W, strain doc1, active compounds read low 1.02 | locus YGL253W, strain hxk2, active compounds read low 1.02 | locus YHR013C, strain ard1, active compounds read low 1.01 | locus YHR027C, strain rpn1, active compounds read low 1.01 | locus YHR030C, strain SLT2, active compounds read low 1 | locus YHR079C, strain IRE1, active compounds read low 0.989 | locus YHR142W, strain chs7, active compounds read low 0.992 | locus YJL092W, strain hpr5, active compounds read low 1.01 | locus YJL095W, strain BCK1 (second series), active compounds read low 1.01 | locus YJL095W, strain BCK1, active compounds read low 0.995 | locus YJL115W, strain asf1, active compounds read low 1.01 | locus YJL129C, strain trk1, active compounds read low 1.03 | locus YJL154C, strain vps35, active compounds read low 1 | locus YJL164C, strain tpk1, active compounds read low 0.98 | locus YJL166W, strain qcr8, active compounds read low 1.01 | locus YJL187C, strain SWE1, active compounds read low 0.997 | locus YJR066W, strain TOR1, active compounds read low 0.939 | locus YKL160W, strain elf1, active compounds read low 0.979 | locus YKR026C, strain gcn3, active compounds read low 1.01 | locus YKR091W, strain srl3, active compounds read low 1 | locus YLL001W, strain dnm1, active compounds read low 0.996 | locus YLL026W, active compounds read low 1.02 | locus YLL041C, strain sdh2, active compounds read low 1 | locus YLR027C, strain aat2, active compounds read low 1.02 | locus YLR113W, strain HOG1, active compounds read low 0.992 | locus YLR221C, strain rsa3, active compounds read low 1.03 | locus YLR258W, strain gsy2, active compounds read low 0.999 | locus YLR262C, strain YPT6 (second series), active compounds read low 0.992 | locus YLR320W, strain mms22, active compounds read low 1.03 | locus YLR342W, strain FKS1, active compounds read low 1.01 | locus YLR357W, strain rsc2, active compounds read low 1.01 | locus YLR370C, strain arc18, active compounds read low 0.995 | locus YLR384C, strain iki3, active compounds read low 1.01 | locus YML120C, strain ndi1, active compounds read low 0.986 | locus YMR058W, strain fet3, active compounds read low 1.02 | locus YMR125W, strain sto1, active compounds read low 0.967 | locus YMR129W, active compounds read low 1.02 | locus YMR205C, strain PFK2, active compounds read low 0.999 | locus YMR231W, strain pep5, active compounds read low 1.01 | locus YNL071W, strain lat1, active compounds read low 0.991 | locus YNL183C, strain NPR1, active compounds read low 0.909 | locus YNL209W, strain ssb2, active compounds read low 0.992 | locus YNL248C, strain rpa49, active compounds read low 0.952 | locus YNL322C, strain KRE1 (second series), active compounds read low 1 | locus YNR049C, strain mso1, active compounds read low 1 | locus YOR001W, strain rrp6, active compounds read low 1.02 | locus YOR070C, strain gyp1, active compounds read low 1.02 | locus YOR080W, strain dia2, active compounds read low 1.02 | locus YOR083W, strain WHI5, active compounds read low 0.974 | locus YOR106W, strain vam3, active compounds read low 0.988 | locus YOR231W, strain MKK1, active compounds read low 1 | locus YOR265W, strain rbl2, active compounds read low 1 | locus YOR270C, strain vph1, active compounds read low 1.04 | locus YOR290C, strain snf2, active compounds read low 0.956 | locus YPL051W, strain arl3, active compounds read low 1.01 | locus YPL078C, strain atp4, active compounds read low 0.96 | locus YPL106C, strain sse1, active compounds read low 1 | locus YPL240C, strain hsp82, active compounds read low 1.02 | locus YPL256C, strain CLN2, active compounds read low 1
